ChEMBL document CHEMBL1961873, “Compounds: GSK PKIS; Assays: Nanosyn kinase panel” (2012)

Assays:
[1] = biological target: Mitogen-activated protein kinase kinase kinase kinase 4 (Homo sapiens) (UniProt O95819); details: at 1 µM;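 note: reported figure is an averaged inhibition value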
[2] = biological target: Dual specificity mitogen-activated protein kinase kinase 1 (Homo sapiens) (UniProt Q02750); details: at 0.1 µM
[3] = biological target: Dual specificity mitogen-activated protein kinase kinase 1 (Homo sapiens) (UniProt Q02750); details: at 1 µM
[4] = biological target: Misshapen-like kinase 1 (Homo sapiens) (UniProt Q8N4C8); details: at 0.1 µM
Misshapen-like kinase 1 (Homo sapiens), sequence (Q8N4C8 whole entry, looked up): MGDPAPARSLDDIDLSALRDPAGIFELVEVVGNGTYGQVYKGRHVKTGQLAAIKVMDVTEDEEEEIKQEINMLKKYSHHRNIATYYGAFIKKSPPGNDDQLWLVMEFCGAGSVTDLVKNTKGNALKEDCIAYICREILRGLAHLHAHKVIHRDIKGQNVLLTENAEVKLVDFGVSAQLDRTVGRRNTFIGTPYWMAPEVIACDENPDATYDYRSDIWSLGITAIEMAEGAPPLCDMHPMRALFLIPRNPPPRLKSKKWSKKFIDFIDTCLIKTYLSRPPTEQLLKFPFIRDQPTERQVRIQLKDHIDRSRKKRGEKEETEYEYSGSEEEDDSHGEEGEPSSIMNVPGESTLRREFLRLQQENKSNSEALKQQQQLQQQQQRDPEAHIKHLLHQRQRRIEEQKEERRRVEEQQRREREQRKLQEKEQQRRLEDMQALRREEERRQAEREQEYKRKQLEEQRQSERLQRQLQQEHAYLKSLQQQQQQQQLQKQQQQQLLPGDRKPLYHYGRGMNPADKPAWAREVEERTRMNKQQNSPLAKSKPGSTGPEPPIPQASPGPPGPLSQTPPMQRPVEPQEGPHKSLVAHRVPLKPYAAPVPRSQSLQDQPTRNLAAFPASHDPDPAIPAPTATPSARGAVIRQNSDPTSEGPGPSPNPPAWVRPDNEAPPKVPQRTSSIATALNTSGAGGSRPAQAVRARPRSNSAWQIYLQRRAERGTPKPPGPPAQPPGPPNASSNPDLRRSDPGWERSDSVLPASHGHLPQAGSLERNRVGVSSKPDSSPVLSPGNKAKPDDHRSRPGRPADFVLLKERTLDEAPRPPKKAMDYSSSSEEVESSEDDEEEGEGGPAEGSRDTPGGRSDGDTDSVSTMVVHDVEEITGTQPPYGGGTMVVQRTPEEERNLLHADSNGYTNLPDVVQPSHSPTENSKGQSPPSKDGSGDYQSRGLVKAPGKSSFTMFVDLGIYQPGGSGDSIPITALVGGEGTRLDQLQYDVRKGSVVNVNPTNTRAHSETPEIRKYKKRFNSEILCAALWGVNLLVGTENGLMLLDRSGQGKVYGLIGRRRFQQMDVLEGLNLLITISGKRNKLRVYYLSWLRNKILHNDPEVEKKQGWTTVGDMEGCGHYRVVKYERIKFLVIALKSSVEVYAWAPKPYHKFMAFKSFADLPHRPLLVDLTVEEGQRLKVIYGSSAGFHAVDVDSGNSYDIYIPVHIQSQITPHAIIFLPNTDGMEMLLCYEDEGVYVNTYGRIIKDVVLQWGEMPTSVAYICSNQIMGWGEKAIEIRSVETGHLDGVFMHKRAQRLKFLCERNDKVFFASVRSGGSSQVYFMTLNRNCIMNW

[5] = biological target: Misshapen-like kinase 1 (Homo sapiens) (UniProt Q8N4C8); details: at 1 µM
[6] = biological target: T1, Serine/threonine-protein kinase 4 (Homo sapiens) (UniProt Q13043); details: at 0.1 µM
T1 sequence (whole entry): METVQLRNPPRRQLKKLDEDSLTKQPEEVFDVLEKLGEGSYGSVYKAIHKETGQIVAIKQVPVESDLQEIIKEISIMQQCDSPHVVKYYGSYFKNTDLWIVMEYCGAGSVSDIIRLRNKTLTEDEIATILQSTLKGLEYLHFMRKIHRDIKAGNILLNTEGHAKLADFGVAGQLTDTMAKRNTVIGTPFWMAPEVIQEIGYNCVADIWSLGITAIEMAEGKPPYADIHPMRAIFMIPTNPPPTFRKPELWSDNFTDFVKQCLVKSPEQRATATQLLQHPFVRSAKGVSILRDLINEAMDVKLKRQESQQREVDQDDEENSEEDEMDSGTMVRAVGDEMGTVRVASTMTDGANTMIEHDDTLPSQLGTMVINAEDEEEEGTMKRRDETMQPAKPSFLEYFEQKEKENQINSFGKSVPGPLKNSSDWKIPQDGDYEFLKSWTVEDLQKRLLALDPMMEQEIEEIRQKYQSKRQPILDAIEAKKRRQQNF

[7] = biological target: T1, Serine/threonine-protein kinase 4 (Homo sapiens); details: at 1 µM
[8] = biological target: T2, Serine/threonine-protein kinase 3 (Homo sapiens) (UniProt Q13188); details: at 0.1 µM
T2 sequence (whole entry): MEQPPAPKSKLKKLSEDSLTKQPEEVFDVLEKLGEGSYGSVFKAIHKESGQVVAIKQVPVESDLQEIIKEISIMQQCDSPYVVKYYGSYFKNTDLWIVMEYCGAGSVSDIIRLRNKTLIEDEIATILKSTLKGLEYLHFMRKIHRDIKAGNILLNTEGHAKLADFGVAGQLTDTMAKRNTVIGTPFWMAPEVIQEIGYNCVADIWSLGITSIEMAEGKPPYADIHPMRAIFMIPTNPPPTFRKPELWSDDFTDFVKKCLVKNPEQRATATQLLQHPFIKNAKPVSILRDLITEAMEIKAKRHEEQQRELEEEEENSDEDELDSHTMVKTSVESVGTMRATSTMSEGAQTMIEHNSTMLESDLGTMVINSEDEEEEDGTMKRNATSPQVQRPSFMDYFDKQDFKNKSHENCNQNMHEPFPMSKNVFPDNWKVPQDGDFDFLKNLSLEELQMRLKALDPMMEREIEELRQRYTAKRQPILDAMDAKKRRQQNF

[9] = biological target: T2, Serine/threonine-protein kinase 3 (Homo sapiens); details: at 1 µM
[10] = biological target: Serine/threonine-protein kinase 26 (Homo sapiens) (UniProt Q9P289); details: at 0.1 µM
[11] = biological target: Serine/threonine-protein kinase 26 (Homo sapiens) (UniProt Q9P289); details: at 1 µM
[12] = biological target: Serine/threonine-protein kinase PAK 1 (Homo sapiens) (UniProt Q13153); details: at 0.1 µM
[13] = biological target: Serine/threonine-protein kinase PAK 1 (Homo sapiens) (UniProt Q13153); details: at 1 µM
[14] = biological target: Serine/threonine-protein kinase PAK 2 (Homo sapiens) (UniProt Q13177); details: at 0.1 µM
Serine/threonine-protein kinase PAK 2 (Homo sapiens), sequence (Q13177 whole entry): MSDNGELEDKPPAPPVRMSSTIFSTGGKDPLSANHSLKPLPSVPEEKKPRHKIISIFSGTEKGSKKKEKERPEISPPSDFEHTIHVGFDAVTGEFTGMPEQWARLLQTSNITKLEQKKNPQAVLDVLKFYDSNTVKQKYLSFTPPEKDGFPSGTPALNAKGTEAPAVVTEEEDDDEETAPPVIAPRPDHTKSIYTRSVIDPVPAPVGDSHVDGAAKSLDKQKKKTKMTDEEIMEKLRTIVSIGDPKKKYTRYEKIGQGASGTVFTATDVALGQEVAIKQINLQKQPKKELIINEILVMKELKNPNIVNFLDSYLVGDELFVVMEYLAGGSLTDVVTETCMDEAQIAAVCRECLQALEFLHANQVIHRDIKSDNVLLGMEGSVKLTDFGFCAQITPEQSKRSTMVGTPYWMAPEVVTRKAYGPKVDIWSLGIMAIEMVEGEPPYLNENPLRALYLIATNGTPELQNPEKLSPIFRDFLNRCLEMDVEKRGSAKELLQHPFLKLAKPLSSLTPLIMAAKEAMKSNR

[15] = biological target: Serine/threonine-protein kinase PAK 2 (Homo sapiens) (UniProt Q13177); details: at 1 µM
[16] = biological target: Serine/threonine-protein kinase PAK 3 (Homo sapiens) (UniProt O75914); details: at 0.1 µM
Serine/threonine-protein kinase PAK 3 (Homo sapiens), sequence (O75914 whole entry, looked up): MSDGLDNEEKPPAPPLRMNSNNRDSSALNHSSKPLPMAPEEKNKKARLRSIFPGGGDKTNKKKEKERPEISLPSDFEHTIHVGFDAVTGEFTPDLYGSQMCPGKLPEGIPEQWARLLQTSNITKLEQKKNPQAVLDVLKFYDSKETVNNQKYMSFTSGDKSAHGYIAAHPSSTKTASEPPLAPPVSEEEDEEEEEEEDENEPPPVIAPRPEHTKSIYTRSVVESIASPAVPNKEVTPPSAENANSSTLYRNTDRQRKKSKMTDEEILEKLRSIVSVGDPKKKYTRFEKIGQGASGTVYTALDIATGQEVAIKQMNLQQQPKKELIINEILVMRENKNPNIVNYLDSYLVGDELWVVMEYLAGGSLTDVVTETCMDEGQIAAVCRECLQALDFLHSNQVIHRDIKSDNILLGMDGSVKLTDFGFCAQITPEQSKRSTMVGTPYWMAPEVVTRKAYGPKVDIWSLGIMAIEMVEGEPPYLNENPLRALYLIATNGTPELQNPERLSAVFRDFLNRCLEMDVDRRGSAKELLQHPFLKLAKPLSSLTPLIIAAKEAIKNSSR

[17] = biological target: Serine/threonine-protein kinase PAK 3 (Homo sapiens) (UniProt O75914); details: at 1 µM
[18] = biological target: Serine/threonine-protein kinase PAK 5 (Homo sapiens) (UniProt Q9P286); details: at 0.1 µM
Serine/threonine-protein kinase PAK 5 (Homo sapiens), sequence (Q9P286 whole entry, looked up): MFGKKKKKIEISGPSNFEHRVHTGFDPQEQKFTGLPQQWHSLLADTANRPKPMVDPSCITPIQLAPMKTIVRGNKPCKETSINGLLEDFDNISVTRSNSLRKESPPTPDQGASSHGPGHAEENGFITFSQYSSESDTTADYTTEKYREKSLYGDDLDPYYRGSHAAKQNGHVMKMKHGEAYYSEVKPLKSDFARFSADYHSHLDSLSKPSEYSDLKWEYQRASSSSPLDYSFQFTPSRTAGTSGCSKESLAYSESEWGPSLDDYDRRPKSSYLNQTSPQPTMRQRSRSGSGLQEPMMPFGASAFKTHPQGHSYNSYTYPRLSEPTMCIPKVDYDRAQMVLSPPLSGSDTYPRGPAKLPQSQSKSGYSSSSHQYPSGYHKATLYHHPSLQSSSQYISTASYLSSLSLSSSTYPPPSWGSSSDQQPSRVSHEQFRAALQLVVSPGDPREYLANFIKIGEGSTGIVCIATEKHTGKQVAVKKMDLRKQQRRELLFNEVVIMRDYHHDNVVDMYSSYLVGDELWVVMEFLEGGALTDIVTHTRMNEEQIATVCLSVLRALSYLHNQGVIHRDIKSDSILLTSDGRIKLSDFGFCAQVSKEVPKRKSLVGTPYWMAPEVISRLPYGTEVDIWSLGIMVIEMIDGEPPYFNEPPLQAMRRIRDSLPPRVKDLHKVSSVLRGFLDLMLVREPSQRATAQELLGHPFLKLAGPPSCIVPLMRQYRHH

[19] = biological target: Serine/threonine-protein kinase PAK 5 (Homo sapiens) (UniProt Q9P286); details: at 1 µM
[20] = biological target: Serine/threonine-protein kinase PAK 6 (Homo sapiens) (UniProt Q9NQU5); details: at 0.1 µM;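 note: mean PAK6 inhibition reported from the GSK PKIS screen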
Serine/threonine-protein kinase PAK 6 (Homo sapiens), sequence (Q9NQU5 whole entry, looked up): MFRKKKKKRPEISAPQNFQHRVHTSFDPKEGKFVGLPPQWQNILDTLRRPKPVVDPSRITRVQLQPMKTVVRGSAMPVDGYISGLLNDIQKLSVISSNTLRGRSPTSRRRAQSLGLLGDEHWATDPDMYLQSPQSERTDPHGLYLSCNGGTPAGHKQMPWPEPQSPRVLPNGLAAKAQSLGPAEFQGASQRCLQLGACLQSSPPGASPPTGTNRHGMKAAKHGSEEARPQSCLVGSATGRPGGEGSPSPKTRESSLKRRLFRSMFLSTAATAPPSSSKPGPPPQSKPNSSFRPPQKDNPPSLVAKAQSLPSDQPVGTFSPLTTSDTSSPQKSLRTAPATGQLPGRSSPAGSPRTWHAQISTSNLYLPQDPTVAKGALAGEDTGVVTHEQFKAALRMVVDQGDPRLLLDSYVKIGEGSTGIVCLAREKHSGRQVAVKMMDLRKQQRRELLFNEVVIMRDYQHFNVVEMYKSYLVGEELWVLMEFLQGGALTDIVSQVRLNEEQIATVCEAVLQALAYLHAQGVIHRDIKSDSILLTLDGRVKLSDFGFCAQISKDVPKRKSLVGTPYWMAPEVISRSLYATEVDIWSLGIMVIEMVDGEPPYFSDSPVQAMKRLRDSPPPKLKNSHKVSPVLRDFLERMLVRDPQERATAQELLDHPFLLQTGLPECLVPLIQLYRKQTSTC

Mitogen-activated protein kinase kinase kinase kinase 4 (Homo sapiens), sequence (O95819 2-1239 limits assumed): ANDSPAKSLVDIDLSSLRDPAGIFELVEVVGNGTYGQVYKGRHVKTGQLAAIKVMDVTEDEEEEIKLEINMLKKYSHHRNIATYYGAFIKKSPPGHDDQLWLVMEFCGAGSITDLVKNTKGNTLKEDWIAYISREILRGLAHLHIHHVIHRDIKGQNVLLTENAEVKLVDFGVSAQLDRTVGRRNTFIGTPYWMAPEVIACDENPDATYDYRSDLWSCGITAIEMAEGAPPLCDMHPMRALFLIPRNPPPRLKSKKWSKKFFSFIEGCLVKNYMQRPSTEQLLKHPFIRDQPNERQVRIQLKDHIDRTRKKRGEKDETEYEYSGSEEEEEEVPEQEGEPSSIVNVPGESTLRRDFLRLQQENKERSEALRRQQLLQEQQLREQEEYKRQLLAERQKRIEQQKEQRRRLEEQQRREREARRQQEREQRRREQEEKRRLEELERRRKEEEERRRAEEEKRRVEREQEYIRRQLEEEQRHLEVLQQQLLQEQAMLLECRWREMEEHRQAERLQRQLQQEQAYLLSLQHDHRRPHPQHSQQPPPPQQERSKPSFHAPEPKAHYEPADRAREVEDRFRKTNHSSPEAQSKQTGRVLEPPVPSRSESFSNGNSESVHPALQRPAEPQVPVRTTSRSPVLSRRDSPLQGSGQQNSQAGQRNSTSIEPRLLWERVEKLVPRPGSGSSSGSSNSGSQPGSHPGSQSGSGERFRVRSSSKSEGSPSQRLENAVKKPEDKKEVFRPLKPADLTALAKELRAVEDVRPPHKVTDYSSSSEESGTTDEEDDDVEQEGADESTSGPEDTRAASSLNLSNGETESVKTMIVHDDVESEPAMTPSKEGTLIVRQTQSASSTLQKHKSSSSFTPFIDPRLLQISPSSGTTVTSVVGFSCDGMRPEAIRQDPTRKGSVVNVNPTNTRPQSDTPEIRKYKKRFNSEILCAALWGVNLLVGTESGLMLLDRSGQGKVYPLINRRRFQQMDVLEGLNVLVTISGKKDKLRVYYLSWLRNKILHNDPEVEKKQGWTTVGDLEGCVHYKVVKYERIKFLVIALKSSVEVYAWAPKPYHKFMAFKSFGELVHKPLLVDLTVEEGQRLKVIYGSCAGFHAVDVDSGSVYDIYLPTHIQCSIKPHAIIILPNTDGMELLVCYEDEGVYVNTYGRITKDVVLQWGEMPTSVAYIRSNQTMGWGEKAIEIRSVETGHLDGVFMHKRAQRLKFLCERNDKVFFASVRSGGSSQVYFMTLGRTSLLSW

SMILES	inhibition [1] [%]	inhibition [2] [%]	inhibition [3] [%]	inhibition [4] [%]	inhibition [5] [%]	inhibition [6] [%]	inhibition [7] [%]	inhibition [8] [%]	inhibition [9] [%]	inhibition [10] [%]	inhibition [11] [%]	inhibition [12] [%]	inhibition [13] [%]	inhibition [14] [%]	inhibition [15] [%]	inhibition [16] [%]	inhibition [17] [%]	inhibition [18] [%]	inhibition [19] [%]	inhibition [20] [%]
CCC(=O)Nc1ccc(C)c(-c2ccc(C(=O)NCC3CC3)cc2)c1	5.43	3.72	2.87	7.03	5.64	2.76	3.12	3.02	2.84	-1.82	-3.71	3.98	9.02	0.42	0.8	2.56	3.37	-0.07	-2.96	-8.71
CCc1cccc(CC)c1/C=C/c1cncc(C(=O)NC)c1	7.49	2.63	2.68	3.66	6.06	5.37	5.19	5.6	3.95	-0.96	-4.27	6.83	2.08	2.1	1.76	2.61	3.43	8.04	-1.06	-5.49
NS(=O)(=O)c1ccc(N/N=C2\C(=O)Nc3ccc(-c4cnco4)cc32)cc1	77.6	2.18	5.31	51.6	75.8	43.8	76.8	33.4	73.2	0.61	11.1	2.52	3.12	0.33	0.86	1.7	2.52	0.27	-0.09	
COc1ccc2cc(-c3c(-c4ccncc4)nc(-c4ccc(S(C)(=O)=O)cc4C)n3C)ccc2c1	14.8	6.08	4.97	6.31	13.9	2.82	8.72	4.72	12.6	-0.63	2.09	9.36	10	2.04	2.16	5.62	4.99	-1.89	3.62	
COc1cc(N2CCN(C(C)C)CC2)ccc1Nc1nc(Nc2ccc(F)cc2C(=O)NC[C@@H](O)CO)c2cc[nH]c2n1	13.6	6.5	5.77	7.5	12	4.86	6.99	6.36	7.9	-1.23	-2.64	4.77	11.8	1.33	1.54	4.85	6.19	2.5	-2.48	5.3
O=C(NCC1CC1)c1ccc(-c2cccc(C(=O)NC3CC3)c2)cc1	2.03	3.01	1.66	2.89	-1.8	4.49	5.3	4.78	3.31	-2.14	-6.13	1.6	3.71	2.76	1.58	2.9	2.97	9.42	6.07	-1.35
C/C(Nc1ccc(S(N)(=O)=O)cc1)=C1/C(=O)Nc2ccccc21	88.3	-1.13	0.96	34.1	85.3	10.2	55.3	3.63	42.3	-1.9	15.6	-3.4	2.37	-1.56	-1.06	-1.9	-1.11	-6.43	2.88	-4.08
O=C(Nc1n[nH]c2nc(-c3ccco3)ccc12)C1CC1	32.1	-0.04	0.75	3.07	18.1	1.17	1.95	0	-0.23	0.08	1.1	0.35	1.74	0.42	-0.03	0.51	0.64	5.55	3.74	6.27
Fc1ccc(-c2c(-c3ccncc3)nc3n2CCS3)cc1	10.8	3.75	4.29	4.97	9.56	1.09	2.38	1.69	3.46	-0.47	1.66	6.15	-0.03	-0.52	0.49	2.55	3.16	1.47	3.62	1.52
CN(C)CCCNc1nccc(-c2c(-c3ccc(F)cc3)nn3cc(C(F)(F)F)ccc23)n1	10.6	1.86	2.52	5.22	7.76	2.92	4.75	3.38	3.61	-0.11	0.55	-1.51	-0.15	1.45	1.67	1.76	2.77	0.97	1.58	2.33
COc1ccc2cc(-c3c(-c4ccncc4)nc(-c4ccc([S+](C)[O-])cc4C)n3C)ccc2c1 (configuration not stated)	17.7	-0.9	-1.09	0.1	12.5	-2.13	7.66	-0.9	17.3	0.68	3.65	-1.49	-0.86	-1.29	-1.27	-0.99	-1.45	-5.87	6.4	-2.81
CCS(=O)(=O)c1ccc(OC)c(Nc2ncc(-c3ccccc3Cl)o2)c1	24.2	-0.28	0.4	4.25	22.4	1.96	5.89	1.11	2.6	1.19	1.46	-0.73	-1.58	1.78	0.49	-0.53	0.98	3.82	17.3	-6.91
CCN(CC)Cc1ccc(Nc2nccc(-c3cnn4ncccc34)n2)cc1	20.4	3.09	13.1	5.68	17	1.35	15.9	5.43	9.79	-1.89	0.74	5.45	9.08	1.19	3.41	4.82	6	1.9	5.43	
COc1cc(Nc2ncc3c(C)nc(-c4cccc(Oc5ccccc5)c4)n3n2)cc(OC)c1OC	5.36	2.88	9.12	1.96	2.84	5.41	6.48	5.14	4.82	-0.33	-2.15	4.4	3.74	1.49	1.12	2.09	4.11	1.86	4.51	-2.06
CS(=O)(=O)CCNCc1ccc(-c2ccc3ncnc(Nc4ccc(OCc5ccccc5)c(Br)c4)c3c2)o1	6.29	1.96	1.78	4.51	5.24	2.67	2.76	4.32	5.08	-0.82	-1.33	5.64	8.98	0.93	1.63	5.05	4.4	1.46	0.13	-8.08
O=C(Nc1ccc(Oc2ccc3[nH]c(NC(=O)c4ccccc4)nc3c2)cc1)Nc1cc(C(F)(F)F)ccc1F	5.89	2.91	2.61	3.26	4.54	5.74	10.6	5.74	8.42	0.36	-0.48	5.49	5.94	2.09	2.3	2.23	2.99	3.8	4.86	
C#Cc1cccc(Nc2ncnc3ccc(OCCCCNCCS(C)(=O)=O)cc23)c1	19.6	6.88	4.96	9.17	17.6	4.35	7.8	5.45	7.49	-2.14	-0.45	9.27	7.48	2.71	1.48	4.58	5.67	2.62	4.31	-6.04
COC(=O)Nc1nc2ccc(Sc3ccc(NC(=O)Nc4cc(C(F)(F)F)ccc4F)cc3)cc2[nH]1	7.12	-0.42	0.12	0.07	0.67	2.61	3.26	2.16	1.83	1.18	-1.61	-1.15	-1.32	10.8	0.18	-0.08	0.83	6.86	-2.02	-4.57
CNC(=O)c1cncc(/C=C/c2c(C)cccc2C)c1	7.57	-0.07	0.41	1.75	3.59	2.23	3.51	2.27	2.73	0.91	2.22	0.04	3.72	1.52	-0.05	-0.14	0.85	7.14	2.41	
CCc1ccc(Oc2nccc(-c3c(-c4ccc(F)cc4)ncn3C3CCNCC3)n2)cc1	11.4	3.92	8.98	4.83	12.1	3.84	5.43	5.44	5.88	0.4	2.83	4.48	10.2	1.26	2.44	4.22	5.69	6.56	9.57	-5.49
Fc1ccc(-c2ncn(C3CCNCC3)c2-c2ccnc(Oc3ccc(F)c(F)c3)n2)cc1	10.9	3.03	3.8	8.56	12	7.1	7.9	10.2	9.55	1.93	5.23	5.03	4.33	0.93	1.83	4.91	5.71	1.64	0.29	
c1ccc(-c2n[nH]cc2-c2ccnc(-c3ccc(OCCN4CCOCC4)cc3)c2)nc1	77.5	-0.91	-0.3	20.2	69.2	1.73	2.13	2.06	0.12	5.82	2.93	-0.81	5.57	1.69	0.57	3.54	3.78	-6.65	4.04	7.57
O=C1Nc2ccc(I)cc2C1=Cc1cc(Br)c(O)c(Br)c1	83.7	3.38	3.62	18.9	73.2	3.39	17.2	3.5	19.5	0.13	8.78	7.31	11.5	1.87	1.49	3.52	5.78	9.36	10.2	
COc1ccc(-c2ccc3c(NC(=O)C4CC4)n[nH]c3n2)cc1	33	2.82	2.1	5.24	21.8	2.12	4.96	2.09	5.21	-1.38	1.05	2.82	2.7	-1.11	-0.84	3.36	3.17	-5.83	-4.91	2.86
CS(=O)(=O)CCNCc1cc(-c2cc3c(Nc4ccc(OCc5cccc(F)c5)c(Cl)c4)ncnc3s2)cs1	10.3	4.54	5.74	6.33	8.36	4.99	6.28	6.59	6.16	-2.65	-1.71	10.9	9.09	2.13	3.83	4.86	7.41	5.61	3.34	-6.6
Clc1ccc(CNc2nccc(-c3cnn4ncccc34)n2)cc1	16.3	0.08	2.12	1.36	10.7	3.22	5.84	2.53	3.57	-0.31	1.18	-2.27	-0.13	0.78	0.67	-0.26	0.29	8.39	2.06	
FC(F)(F)c1cccc(Nc2nccc(-c3cnn4nc(-c5ccccc5)ccc34)n2)c1	3.3	2.8	3.14	3.38	3.06	1.12	3.6	3.94	3.81	0.42	-3.24	6.28	3.48	0.33	0.77	2.74	2.27	-0.43	-0.64	-2.37
